# According to the supplement of paper PMC4022240:
# ± gives the standard deviation.
# Key:
# Test in all cases: peptide microarray binding signal (635 nm), min-max normalized on array (fraction of array maximum); higher = stronger binding
# Settings in all cases: peptide region: H3 50-62
# [1] = molecular target: T1, HaloTag-ATRX ADD domain (163-292)
# T1 chain: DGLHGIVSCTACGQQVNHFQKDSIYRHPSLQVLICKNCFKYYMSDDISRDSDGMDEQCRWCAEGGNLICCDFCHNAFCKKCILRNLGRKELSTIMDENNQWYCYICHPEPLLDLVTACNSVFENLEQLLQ
# Summary of the method: (§1)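 Binding signal is the mean intensity of triplicate spots, min-max scaled within each library. Histone 13-mer peptide–cellulose conjugates were spotted in triplicate on nitrocellulose with a Cy3 tracer and blocked overnight at 4°C. Probing lasted 1 h at 4°C, either with biotin-labelled HaloTag reader fusions (10 nM to 1 μM) and streptavidin-Alexa Fluor 647 or with rabbit histone antibodies (1:10,000 to 1:2,000) and anti-rabbit Alexa 647. An Axon GenePix 4000B read signal at 635 nm and misprints at 532 nm.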
# [2] = molecular target: HaloTag-ING2 PHD (mouse Ing2 200-280)
# Summary of the method: as §1
# [3] = molecular target: anti-H3K4me3 antibody ab8580
# Summary of the method: as §1
# [4] = molecular target: anti-H3K9me3 antibody ab8898
# Summary of the method: as §1
# [5] = binder concentration: 1:2,000 dilution
# [6] = binder concentration: 1:10,000 dilution
# [7] = peptide modifications: H3K56ac H3S57ph, binder concentration: 1:2,000 dilution
# [8] = peptide modifications: H3K56ac H3S57ph, binder concentration: 1:10,000 dilution
# [9] = peptide modifications: H3K56ac H3T58ph, binder concentration: 1:2,000 dilution
# [10] = peptide modifications: H3K56ac H3T58ph, binder concentration: 1:10,000 dilution
# [11] = peptide modifications: H3K56ac, binder concentration: 1:2,000 dilution
# [12] = peptide modifications: H3K56ac, binder concentration: 1:10,000 dilution
# [13] = peptide modifications: H3K56me1 H3S57ph, binder concentration: 1:2,000 dilution
# [14] = peptide modifications: H3K56me1 H3S57ph, binder concentration: 1:10,000 dilution
# [15] = peptide modifications: H3K56me2, binder concentration: 1:2,000 dilution
# [16] = peptide modifications: H3K56me2, binder concentration: 1:10,000 dilution
# [17] = peptide modifications: H3K56me2 H3S57ph, binder concentration: 1:2,000 dilution
# [18] = peptide modifications: H3K56me2 H3S57ph, binder concentration: 1:10,000 dilution
# [19] = peptide modifications: H3K56me2 H3T58ph, binder concentration: 1:2,000 dilution
# [20] = peptide modifications: H3K56me2 H3T58ph, binder concentration: 1:10,000 dilution
# [21] = peptide modifications: H3K56me3, binder concentration: 1:2,000 dilution
# [22] = peptide modifications: H3K56me3, binder concentration: 1:10,000 dilution
# [23] = peptide modifications: H3K56me3 H3S57ph, binder concentration: 1:2,000 dilution
# [24] = peptide modifications: H3K56me3 H3S57ph, binder concentration: 1:10,000 dilution
binder,measurement,setting,value
EIRRYQKSTELLI [H3 50-62 E I R R Y Q K S T E L L I],peptide microarray binding signal,[1]; binder concentration: 50 nM,0.00599 ± 0.00033
same,peptide microarray binding signal,[1]; binder concentration: 500 nM,0.0144 ± 0.00044
same,peptide microarray binding signal,[2]; binder concentration: 10 nM,0.00859 ± 0.00029
same,peptide microarray binding signal,[2]; binder concentration: 100 nM,0.00149 ± 5.6e-05
same,peptide microarray binding signal,[3]; [5],0.00017 ± 3.2e-06
same,peptide microarray binding signal,[3]; [6],0.00514 ± 0.0014
same,peptide microarray binding signal,[4]; [5],0.00299 ± 0.00025
same,peptide microarray binding signal,[4]; [6],0.00288 ± 7.4e-05
EIRRYQKSTELLI [H3 50-62 E I R R Y Q Kac Sph T E L L I],peptide microarray binding signal,"[1]; peptide modifications: H3K56ac H3S57ph, binder concentration: 50 nM",0.00069 ± 9.4e-06
same,peptide microarray binding signal,"[1]; peptide modifications: H3K56ac H3S57ph, binder concentration: 500 nM",0.00119 ± 4e-05
same,peptide microarray binding signal,"[2]; peptide modifications: H3K56ac H3S57ph, binder concentration: 10 nM",0.00197 ± 4.2e-05
same,peptide microarray binding signal,"[2]; peptide modifications: H3K56ac H3S57ph, binder concentration: 100 nM",0.000567 ± 6.4e-06
same,peptide microarray binding signal,[3]; [7],5.66e-05
same,peptide microarray binding signal,[3]; [8],0.000399 ± 2.6e-05
same,peptide microarray binding signal,[4]; [7],0.000861 ± 5.4e-05
same,peptide microarray binding signal,[4]; [8],0.000577 ± 6.2e-06
EIRRYQKSTELLI [H3 50-62 E I R R Y Q Kac S Tph E L L I],peptide microarray binding signal,"[1]; peptide modifications: H3K56ac H3T58ph, binder concentration: 50 nM",0.00141 ± 1.8e-05
same,peptide microarray binding signal,"[1]; peptide modifications: H3K56ac H3T58ph, binder concentration: 500 nM",0.001381 ± 1.3e-05
same,peptide microarray binding signal,"[2]; peptide modifications: H3K56ac H3T58ph, binder concentration: 10 nM",0.002924 ± 2.8e-05
same,peptide microarray binding signal,"[2]; peptide modifications: H3K56ac H3T58ph, binder concentration: 100 nM",0.00149 ± 1.5e-05
same,peptide microarray binding signal,[3]; [9],0.0004719 ± 4.7e-06
same,peptide microarray binding signal,[3]; [10],0.000514 ± 5.5e-06
same,peptide microarray binding signal,[4]; [9],0.000468 ± 1.8e-05
same,peptide microarray binding signal,[4]; [10],0.00104 ± 5.9e-05
EIRRYQKSTELLI [H3 50-62 E I R R Y Q Kac S T E L L I],peptide microarray binding signal,"[1]; peptide modifications: H3K56ac, binder concentration: 50 nM",0.0121 ± 0.00021
same,peptide microarray binding signal,"[1]; peptide modifications: H3K56ac, binder concentration: 500 nM",0.0135 ± 0.0015
same,peptide microarray binding signal,"[2]; peptide modifications: H3K56ac, binder concentration: 10 nM",0.00913 ± 0.00065
same,peptide microarray binding signal,"[2]; peptide modifications: H3K56ac, binder concentration: 100 nM",0.0108 ± 0.00062
same,peptide microarray binding signal,[3]; [11],0.0016 ± 0.00024
same,peptide microarray binding signal,[3]; [12],0.00211 ± 0.00015
same,peptide microarray binding signal,[4]; [11],0.00222 ± 0.00049
same,peptide microarray binding signal,[4]; [12],0.00173 ± 6.6e-05
EIRRYQKSTELLI [H3 50-62 E I R R Y Q Kme Sph T E L L I],peptide microarray binding signal,"[1]; peptide modifications: H3K56me1 H3S57ph, binder concentration: 50 nM",0.00125 ± 3.7e-05
same,peptide microarray binding signal,"[1]; peptide modifications: H3K56me1 H3S57ph, binder concentration: 500 nM",0.00143 ± 2.3e-05
same,peptide microarray binding signal,"[2]; peptide modifications: H3K56me1 H3S57ph, binder concentration: 10 nM",0.00209 ± 2.4e-05
same,peptide microarray binding signal,"[2]; peptide modifications: H3K56me1 H3S57ph, binder concentration: 100 nM",0.00085 ± 2.5e-05
same,peptide microarray binding signal,[3]; [13],0.000264 ± 7.4e-06
same,peptide microarray binding signal,[3]; [14],0.000342 ± 3.8e-06
same,peptide microarray binding signal,[4]; [13],0.000861 ± 8.7e-05
same,peptide microarray binding signal,[4]; [14],0.000519 ± 5.6e-06
EIRRYQKSTELLI [H3 50-62 E I R R Y Q Kme2 S T E L L I],peptide microarray binding signal,"[1]; peptide modifications: H3K56me2, binder concentration: 50 nM",0.01 ± 0.00043
same,peptide microarray binding signal,"[1]; peptide modifications: H3K56me2, binder concentration: 500 nM",0.0165 ± 0.0014
same,peptide microarray binding signal,"[2]; peptide modifications: H3K56me2, binder concentration: 10 nM",0.0135 ± 0.0033
same,peptide microarray binding signal,"[2]; peptide modifications: H3K56me2, binder concentration: 100 nM",0.00624 ± 0.00068
same,peptide microarray binding signal,[3]; [15],0.000868 ± 0.00013
same,peptide microarray binding signal,[3]; [16],0.00171 ± 8.6e-05
same,peptide microarray binding signal,[4]; [15],0.00953 ± 0.00056
same,peptide microarray binding signal,[4]; [16],0.00323 ± 0.0002
EIRRYQKSTELLI [H3 50-62 E I R R Y Q Kme2 Sph T E L L I],peptide microarray binding signal,"[1]; peptide modifications: H3K56me2 H3S57ph, binder concentration: 50 nM",0.00113 ± 1.5e-05
same,peptide microarray binding signal,"[1]; peptide modifications: H3K56me2 H3S57ph, binder concentration: 500 nM",0.00124 ± 2.3e-05
same,peptide microarray binding signal,"[2]; peptide modifications: H3K56me2 H3S57ph, binder concentration: 10 nM",0.00269 ± 0.00012
same,peptide microarray binding signal,"[2]; peptide modifications: H3K56me2 H3S57ph, binder concentration: 100 nM",0.00128 ± 1.3e-05
same,peptide microarray binding signal,[3]; [17],0.000378 ± 3.9e-06
same,peptide microarray binding signal,[3]; [18],0.000342 ± 3.8e-06
same,peptide microarray binding signal,[4]; [17],0.000725 ± 3.3e-05
same,peptide microarray binding signal,[4]; [18],0.000634 ± 1.2e-05
EIRRYQKSTELLI [H3 50-62 E I R R Y Q Kme2 S Tph E L L I],peptide microarray binding signal,"[1]; peptide modifications: H3K56me2 H3T58ph, binder concentration: 50 nM",0.00116 ± 2.9e-05
same,peptide microarray binding signal,"[1]; peptide modifications: H3K56me2 H3T58ph, binder concentration: 500 nM",0.00181 ± 4.2e-05
same,peptide microarray binding signal,"[2]; peptide modifications: H3K56me2 H3T58ph, binder concentration: 10 nM",0.00286 ± 0.00011
same,peptide microarray binding signal,"[2]; peptide modifications: H3K56me2 H3T58ph, binder concentration: 100 nM",0.000992 ± 1.1e-05
same,peptide microarray binding signal,[3]; [19],0.000415 ± 1.5e-05
same,peptide microarray binding signal,[3]; [20],0.000456 ± 4.9e-06
same,peptide microarray binding signal,[4]; [19],0.00199 ± 0.00011
same,peptide microarray binding signal,[4]; [20],0.000923 ± 1.9e-05
EIRRYQKSTELLI [H3 50-62 E I R R Y Q Kme3 S T E L L I],peptide microarray binding signal,"[1]; peptide modifications: H3K56me3, binder concentration: 50 nM",0.00232 ± 0.0002
same,peptide microarray binding signal,"[1]; peptide modifications: H3K56me3, binder concentration: 500 nM",0.0019 ± 6e-05
same,peptide microarray binding signal,"[2]; peptide modifications: H3K56me3, binder concentration: 10 nM",0.00233 ± 2.7e-05
same,peptide microarray binding signal,"[2]; peptide modifications: H3K56me3, binder concentration: 100 nM",0.002268 ± 2.2e-05
same,peptide microarray binding signal,[3]; [21],0.00259 ± 0.0002
same,peptide microarray binding signal,[3]; [22],0.00108 ± 3.8e-05
same,peptide microarray binding signal,[4]; [21],0.0209 ± 0.0092
same,peptide microarray binding signal,[4]; [22],0.00986 ± 0.0031
EIRRYQKSTELLI [H3 50-62 E I R R Y Q Kme3 Sph T E L L I],peptide microarray binding signal,"[1]; peptide modifications: H3K56me3 H3S57ph, binder concentration: 50 nM",0.00122 ± 2.2e-05
same,peptide microarray binding signal,"[1]; peptide modifications: H3K56me3 H3S57ph, binder concentration: 500 nM",0.00224 ± 0.0003
same,peptide microarray binding signal,"[2]; peptide modifications: H3K56me3 H3S57ph, binder concentration: 10 nM",0.00251 ± 0.0001
same,peptide microarray binding signal,"[2]; peptide modifications: H3K56me3 H3S57ph, binder concentration: 100 nM",0.00142 ± 0.00012
same,peptide microarray binding signal,[3]; [23],0.00238 ± 0.00081
same,peptide microarray binding signal,[3]; [24],0.00177 ± 5e-05
same,peptide microarray binding signal,[4]; [23],0.0141 ± 0.011
same,peptide microarray binding signal,[4]; [24],0.0094 ± 0.0038
